Measured values as given in PubChem BioAssay (Tox21).
Values without a mark were called inactive. Inconclusive results are not listed. Entries that show only a call come without a potency. Calls of active or inactive are those of the source. Unless noted, calls follow the shape of the dose curve; as a rule, active = well fitted curve in the direction sought with a large enough effect in the repeat runs; inconclusive = weak or mixed curves; inactive = no such curve, though single readings can be large; an effect the other way counts as inactive or inconclusive.

What was measured:
[1] = qHTS assay for small molecule agonists of the p53 signaling pathway (AID 651631; calls by dose curve; also: nearly all actives have a fitted effect of over 15% in size)
Summary of the method: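 Testing took place in human colorectal HCT-116 cells with stable p53RE-driven beta-lactamase. After 16 h of compound exposure at 37 °C, a FRET substrate was added and fluorescence recorded 2 h later.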

[2] = qHTS assay for small molecules that induce genotoxicity in human embryonic kidney cells expressing luciferase-tagged ATAD5 (AID 651632); also: nearly all actives have a fitted effect of over 15% in size
Summary of the method: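 Increased luciferase signal from ATAD5-tagged reporter cells indicates DNA-damage-driven ATAD5 induction. HEK293T cells are treated for 16 hr at 37C before detection with Amplite.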

[3] = qHTS assay for small molecule agonists of the p53 signaling pathway - cell viability (AID 651633; calls by dose curve; also: nearly all actives have a fitted effect of over 30% in size)
Summary of the method: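 Viability counter-read: CellTiter-Glo luminescence (30 min, room temperature) in the same p53RE-bla plates. These plates had been exposed to compounds for 16 h at 37 C.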

[4] = qHTS assay for small molecules that induce genotoxicity in human embryonic kidney cells expressing luciferase-tagged ATAD5 - cell viability (AID 651634; calls by dose curve; also: nearly all actives have a fitted effect of over 25% in size; also: potency is read from the fitted curve at half-maximal effect)
Summary of the method: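 Cytotoxicity counterscreen in HEK293T cells bearing an ATAD5-luciferase reporter: live-cell protease activity measured by CellTiter-Fluor fluorescence after 15.5 hr compound exposure.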

[5] = qHTS assay to test for compound auto fluorescence at 590 nm (red) in HepG2 cells (AID 720674)
Summary of the method: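 Red autofluorescence (Ex/Em 540/590 nm, Rose Bengal sodium equivalents) was measured in HepG2 cells, 2,000 per well in MEM plus 10% FBS, plated overnight at 37 C. Readings were taken 1 hr after adding 23 nL compound or DMSO, at 37 C and 5% CO2.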

[6] = qHTS assay to test for compound auto fluorescence at 535 nm (green) in HepG2 cells (AID 720675)
[7] = qHTS assay to test for compound auto fluorescence at 460 nm (blue) in HEK293 cells (AID 720678)
Summary of the method: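 Auto fluorescence in the blue band was quantified as triamterene equivalency. HEK293 cells were seeded at 2,000/well, dosed after a 4-5 hr attachment, and kept overnight at 37C before the 405/460 nm reading.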

[8] = qHTS assay to test for compound auto fluorescence at 590 nm (red) in HEK293 cells (AID 720679)
Summary of the method: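 Autofluorescence equivalency to Rose Bengal sodium, 540/590nm, in HEK293 cells exposed overnight to 23 nL compound per well.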

[9] = qHTS assay to test for compound auto fluorescence at 535 nm (green) in HEK293 cells (AID 720680)
[10] = qHTS assay to test for compound auto fluorescence at 460 nm (blue) in HEK293 cell free culture (AID 720681)
Summary of the method: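 Blue fluorescence (Ex 405/Em 460 nm, triamterene-equivalent) was read immediately after pin transfer of compound or DMSO into medium (DMEM, 10% FBS) without cells.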

[11] = qHTS assay to test for compound auto fluorescence at 590 nm (red) in HEK293 cell free culture (AID 720683)
Summary of the method: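 Red-channel autofluorescence of compounds in culture medium (DMEM, 10% FBS), no cells, measured at 540/590 nm. Rose Bengal sodium is the reference fluorophore for equivalence.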

[12] = qHTS assay to test for compound auto fluorescence at 590 nm (red) in HepG2 cell free culture (AID 720684)
Summary of the method: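 Plate contents were MEM with 10% FBS plus test compound or DMSO, no cells. Fluorescence was recorded with 540 nm excitation and 590 nm emission.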

[13] = qHTS assay to test for compound auto fluorescence at 460 nm (blue) in HepG2 cell free culture (AID 720685)
Summary of the method: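 Compound (23 nL) or DMSO pinned into cell-free MEM with 10% FBS; blue fluorescence read at 405/460 nm excitation/emission, expressed as auto-fluorescence equivalency to triamterene.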

[14] = qHTS assay to test for compound auto fluorescence at 460 nm (blue) in HepG2 cells (AID 720687)
Summary of the method: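 Blue-channel autofluorescence (Ex/Em 405/460 nm, triamterene-equivalent) was measured after 1 hr compound exposure at 37 C, 5% CO2. Cells were HepG2, plated overnight at 37 C in MEM plus 10% FBS.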

[15] = qHTS assay to test for compound auto fluorescence at 535 nm (green) in HepG2 cell free culture (AID 720686)
[16] = target: Glucocorticoid receptor (Homo sapiens) (UniProt P04150); assay: qHTS assay to identify small molecule agonists of the glucocorticoid receptor (GR) signaling pathway (AID 720691; active = well fitted activation curve with a large enough effect in the signal ratio in the repeat runs, not every such curve was filed as active; the % refers to the signal ratio); conditions: GR-bla HeLa, beta-lactamase reporter ratio, 18 h; activation: at 62.4 µM (top of the series) unless noted
Summary of the method: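 Agonist mode in a HeLa line carrying a GRE-controlled beta-lactamase reporter. Compounds act for 18 h at 37 C before a 2 h room-temperature FRET substrate step and fluorescence reading.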

[17] = target: Glucocorticoid receptor (Homo sapiens) (UniProt P04150); assay: qHTS assay to identify small molecule antagonists of the glucocorticoid receptor (GR) signaling pathway (AID 720692; active = well fitted inhibition curve with a large enough effect in the signal ratio in the repeat runs, not every such curve was filed as active; the % refers to the signal ratio)
Summary of the method: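 Cells plated, rested 4 h at 37 C/5% CO2; compounds in DMSO pin-transferred; dexamethasone added to 5 nM final; 18 h at 37 C; B/G FRET substrate added, 2 h room temperature; fluorescence measured.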

[18] = qHTS assay to test for compound auto fluorescence at 535 nm (green) in HEK293 cell free culture (AID 720682)
Summary of the method: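 DMEM + 10% FBS, cell-free; cpd or DMSO pinned in; Ex485/Em535 read; output as fluorescein-equivalent signal.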

[19] = qHTS assay for small molecule disruptors of the mitochondrial membrane potential - cell viability (AID 720634; calls by dose curve;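 also: human HepG2 liver cancer cells; nearly all actives have a fitted effect of over 20% in size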)
Summary of the method: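 After overnight attachment at 37 C, HepG2 cells received compound or DMSO vehicle for 1 hr. Viability is then taken from ATP-driven luminescence following a 30 min room-temperature CellTiter-Glo step.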

[20] = qHTS assay for small molecule disruptors of the mitochondrial membrane potential (AID 720635)
Summary of the method: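 Mitochondrial membrane potential tracked with Mito-MPS dye, red aggregates (ex 540/em 590 nm) against green monomers (ex 490/em 535 nm). Compound treatment 1 hr at 37C, dye 30 min in HepG2.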

Sequence of Glucocorticoid receptor (Homo sapiens) (P04150 whole entry, looked up): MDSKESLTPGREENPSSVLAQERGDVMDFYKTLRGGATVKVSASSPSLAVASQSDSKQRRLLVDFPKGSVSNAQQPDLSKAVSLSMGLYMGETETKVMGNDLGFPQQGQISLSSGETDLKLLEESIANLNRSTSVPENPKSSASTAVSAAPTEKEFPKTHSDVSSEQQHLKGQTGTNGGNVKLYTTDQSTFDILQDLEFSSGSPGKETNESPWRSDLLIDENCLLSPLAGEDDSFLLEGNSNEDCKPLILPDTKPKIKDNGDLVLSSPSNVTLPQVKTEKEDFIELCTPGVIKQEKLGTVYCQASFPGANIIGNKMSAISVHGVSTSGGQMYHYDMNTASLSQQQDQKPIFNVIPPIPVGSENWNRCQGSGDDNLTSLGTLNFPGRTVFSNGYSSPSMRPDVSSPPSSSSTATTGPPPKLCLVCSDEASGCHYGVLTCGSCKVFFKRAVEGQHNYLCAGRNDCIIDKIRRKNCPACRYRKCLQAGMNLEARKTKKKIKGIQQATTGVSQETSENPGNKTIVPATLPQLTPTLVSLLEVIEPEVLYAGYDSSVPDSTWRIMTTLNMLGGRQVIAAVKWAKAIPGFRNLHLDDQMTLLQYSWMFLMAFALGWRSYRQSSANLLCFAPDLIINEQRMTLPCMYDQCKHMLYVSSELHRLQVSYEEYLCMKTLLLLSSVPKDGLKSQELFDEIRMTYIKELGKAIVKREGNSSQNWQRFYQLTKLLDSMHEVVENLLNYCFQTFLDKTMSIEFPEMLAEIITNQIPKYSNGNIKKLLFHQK

SMILES | Potency [1] | Potency [2] | Potency [3] | Potency [4] | Potency [5] | Potency [6] | outcome [7] | Potency [8] | outcome [9] | outcome [10] | Potency [11] | Potency [12] | outcome [13] | outcome [14] | Potency [15] | Potency [16] | Potency [17] | outcome [18] | Potency [19] | Potency [20]
CN(C)c1ccc(C(c2ccccc2)c2ccc(N(C)C)cc2)cc1 | inactive | inactive | inactive | inactive | inactive | inactive | inactive | inactive | inactive | inactive | inactive | inactive | inactive | inactive |  |  |  |  |  | 
CCCCc1ncc(/C=C(\Cc2cccs2)C(=O)O)n1Cc1ccc(C(=O)O)cc1 | inactive | inactive | inactive | inactive | inactive |  | inactive | inactive | inactive | inactive | inactive | inactive | inactive | inactive | inactive | inactive | inactive |  |  | 
Cc1ccc(N=Nc2c(O)c(C(=O)O)cc3ccccc23)c(S(=O)(=O)O)c1 | inactive | inactive | inactive | 11.8 µM (active) | inactive | inactive |  | inactive | inactive | inactive | inactive | inactive | inactive | inactive | inactive |  |  | inactive |  | 
OC[C@H]1O[C@@H](OCCc2ccc(O)cc2)[C@H](O)[C@@H](O)[C@@H]1O | inactive | inactive | inactive | inactive |  | inactive | inactive | inactive | inactive | inactive | inactive | inactive | inactive | inactive | inactive |  | inactive |  | inactive | 
O=S(=O)(Oc1ccc(Cl)cc1)c1ccccc1 | inactive | inactive | inactive | inactive | inactive | inactive | inactive | inactive |  | inactive | inactive | inactive | inactive | inactive | inactive | inactive | inactive | inactive |  | 
CCOCC(O)COc1ccc(NC(=O)CC[S+](C)C)cc1 (stereo not given) | inactive | inactive | inactive | inactive |  |  |  | inactive | inactive | inactive | inactive | inactive | inactive | inactive | inactive | inactive | inactive | inactive | inactive | 
CC(C)CC(=O)C1C(=O)c2ccccc2C1=O | inactive | inactive | inactive | inactive | inactive | inactive | inactive | inactive | inactive | inactive | inactive | inactive | inactive | inactive |  | inactive |  | inactive |  | 
O=C1OC(=O)C2C3C=CC(C3)C12 (stereo not given) | inactive | inactive | inactive | inactive | inactive | inactive |  | inactive |  | inactive | inactive | inactive | inactive | inactive |  |  |  |  | inactive | 
CN(C)c1ccc(CCO)cc1 | inactive | inactive | inactive | inactive | inactive | inactive | inactive | inactive | inactive | inactive | inactive | inactive | inactive | inactive | inactive |  |  | inactive |  | inactive
CCOC(=O)Cc1cccc2ccccc12 | inactive | inactive | inactive | inactive |  | inactive | inactive | inactive | inactive | inactive | inactive | inactive |  | inactive | inactive | inactive | inactive | inactive | inactive | 
C=CC1CC2C=CC1C2 (stereo not given) | inactive | inactive | inactive | inactive | inactive | inactive | inactive | inactive | inactive | inactive | inactive | inactive | inactive | inactive |  | inactive | inactive | inactive | inactive | 
Nc1ccccc1S(=O)(=O)c1ccccc1 | inactive | inactive | inactive | inactive | inactive | inactive | inactive | inactive | inactive | inactive | inactive | inactive |  | inactive | inactive | inactive | inactive |  | inactive | 
C=C(C)C(=O)OCCOCC | inactive | inactive | inactive | inactive |  |  |  | inactive | inactive | inactive | inactive | inactive | inactive | inactive | inactive | inactive |  | inactive | inactive | 
COC(C)OC | inactive | inactive | inactive | inactive | inactive | inactive | inactive | inactive |  | inactive | inactive | inactive | inactive | inactive | inactive | inactive | inactive | inactive | inactive | 
C#C[C@]1(O)CC[C@H]2[C@@H]3CCc4cc(OC5CCCC5)ccc4[C@H]3CC[C@@]21C | inactive | inactive | inactive | inactive | inactive | inactive | inactive | inactive |  | inactive | inactive | inactive | inactive | inactive |  |  |  | inactive | inactive | 
